Test results taken from PubChem BioAssay (NCI).
About 83,000 compounds went through this panel and 20% of them were active in at least one assay; those are over-represented in the sample as a whole.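 Cells were grown in 96-well plates and exposed to the test compound at a single concentration for 48 hours; results are reported as percent growth, with values below 10 considered active.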 Values without a mark were called inactive. The source made the active and inactive calls.

Key:
Assay in all cases: NCI-60 one-dose screen, 48 h (100 = growth as untreated, 0 = no growth, -100 = all killed)
Conditions in all cases: 10 µM unless noted
DU-145 prostate = test system: DU-145 prostate
K-562 leukemia = test system: K-562 leukemia
MALME-3M melanoma = test system: MALME-3M melanoma
MDA-MB-231 breast = test system: MDA-MB-231 breast
RXF 393 renal = test system: RXF 393 renal
SF-268 CNS = test system: SF-268 CNS
SF-295 CNS = test system: SF-295 CNS
SF-539 CNS = test system: SF-539 CNS
UACC-257 melanoma = test system: UACC-257 melanoma
M14 melanoma = test system: M14 melanoma
HCT-15 colon = test system: HCT-15 colon
HT29 colon = test system: HT29 colon
SNB-75 CNS = test system: SNB-75 CNS
SNB-19 CNS = test system: SNB-19 CNS
U251 CNS = test system: U251 CNS
PC-3 prostate = test system: PC-3 prostate
SK-MEL-5 melanoma = test system: SK-MEL-5 melanoma
UACC-62 melanoma = test system: UACC-62 melanoma
LOX IMVI melanoma = test system: LOX IMVI melanoma
SK-MEL-28 melanoma = test system: SK-MEL-28 melanoma

Compound | growth (DU-145 prostate) [%] | growth (K-562 leukemia) | growth (MALME-3M melanoma) | growth (MDA-MB-231 breast) | growth (RXF 393 renal) | growth (SF-268 CNS) [%] | growth (SF-295 CNS) | growth (SF-539 CNS) | growth (UACC-257 melanoma) | growth (M14 melanoma) | growth (HCT-15 colon) | growth (HT29 colon) | growth (SNB-75 CNS) | growth (SNB-19 CNS) [%] | growth (U251 CNS) | growth (PC-3 prostate) [%] | growth (SK-MEL-5 melanoma) | growth (UACC-62 melanoma) | growth (LOX IMVI melanoma) | growth (SK-MEL-28 melanoma)
COc1ccccc1N1C(=O)/C(=C/C2=Cc3ccccc3OC2)SC1=S | 100 | 75% | 92.9% | 88.1% | 103% | 109 | 91.5% | 103% | 100% | 98.2% | 65.3% | 99.6% | 97.8% | 91.1 | 95.7% | 77.1 | 97.7% | 86% | 105% | 92.8%
COc1ccc(C(=NN=C(N)N)c2ccc(OC)cc2)cc1 | 52.8 | 19.9% | 69.4% | 48.4% | -2.81% (active) | 47.1 | 48.5% | 57.7% | 43.6% | 18.3% | 69.1% | 15.4% | -5.63% (active) | 43.6 | 39.4% | 30.6 | 13.9% | 52.6% | 15.8% | 59%
Cc1cc(=O)oc2c1ccc1oc(C#N)c(C)c12 | 102 | 108% | 97.2% | 107% | 113% | 99.9 | 102% | 98.9% | 105% | 100% | 98.9% | 93.4% | 92.9% | 99.9 | 99.4% | 90.4 | 100% | 99.9% | 88.2% | 96.5%
CS(=O)c1cccc(-c2ccc3nc(N)n(-c4ccc(C(F)(F)F)cc4)c(=O)c3c2)c1 (stereo not given) | 103 | 96.2% | 78.6% | 90.5% | 92.5% | 89.1 | 92.1% | 91.7% | 101% | 99.5% | 105% | 99.8% | 114% | 91.7 | 88.9% | 83.5 | 87.8% | 95% | 88.1% | 114%
NC[C@H](O)c1ccc(O)c(O)c1 | 106 | 106% | 111% | 78.8% | 117% | 112 | 123% | 92% | 109% | 95.9% | 104% | 102% | 120% | 112 | 106% | 99.7 | 104% | 102% | 94.2% | 116%
Cc1cc(NCc2cc(Nc3ccnc4cc(Cl)ccc34)ccc2F)nc(N2CCN(c3ccccc3)CC2)n1 | 72.5 | -0.109% (active) | 84.4% | 17.2% | 47.4% | 65.3 | 27.3% | 61.9% | 73.7% | 43.4% | 15.6% | 13.6% | 57.7% | 76.5 | 10.5% | 42.7 | 53.3% | 70.6% | -84.6% (active) | 69.7%
CCc1ccccc1-n1c(-c2ccc(Cl)cc2)cc(-c2ccc(Cl)cc2)c(C#N)c1=O | 77.1 | 66.1% | 90.8% | 101% | 93.3% | 83.6 | 89% | 104% | 98.6% | 85.3% | 84.3% | 84.4% | 98.6% | 109 | 84.9% | 76.4 | 88.7% | 84.8% | 82.4% | 99.4%
COc1ccccc1NC(=O)N/C(N)=N/c1nc2ccccc2s1 | 19.3 | 12.9% | 57.6% | 48.1% | 4.12% (active) | 49.5 | 39.2% | -31.5% (active) | 75.4% | 8.17% (active) | 16.5% | 8.24% (active) | 22.6% | 37.5 | 18.3% | 25 | 23.7% | 31.4% | 34.3% | 53.4%
Clc1cc(Cl)cc(Nc2ccc3cc(OCCCN4CCOCC4)ccc3n2)c1 | 40.6 | -27.3% (active) | 66.5% | -5.22% (active) | 5.08% (active) | 46.9 | -59.7% (active) | 9.86% (active) | 49% | 12.6% | 7.18% (active) | -39.5% (active) | 11% | 38.5 | 2.35% (active) | 21.8 | 71% | 12.9% | -77.6% (active) | 27.8%
Cc1ccc(/C=C2\C(=O)N(C)c3ccc(S(=O)(=O)Nc4ccc(C(C)(C)C)cc4)cc32)s1 | 38.9 | 66.7% | 42.5% | 21.2% | 42.1% | 26.7 | 42.6% | 19.4% | 76% | 67% | 68% | 64.9% | -18.3% (active) | 58.3 | 20.5% | 52.9 | 82.3% | 60.7% | 28.2% | 69.1%
CC(C)(C)c1ccc(/C=C/C(=O)Nc2ccc(O)cc2)cc1 | 70.3 | 4.2% (active) | 67% | 53% | 90.9% | 59.7 | 79.5% | 40.6% | 64.9% | 28.4% | 43.4% | 18.7% | 96.6% | 83.3 | 72.8% | 59 | 51.4% | 55.1% | -3.96% (active) | 86.5%
Cc1ccc2[nH]c(=O)c3c(c2c1)OC(N)=C(C#N)C31c2cc(Br)ccc2-c2ccc(Br)cc21 | 29.1 | 60.7% | 54.9% | 39.1% | 65.8% | 78 | 70.1% | 85.5% | 76.8% | 55.1% | 45.4% | 39.7% | 70% | 62.5 | 72.6% | 48.3 | 56% | 49.5% | 63% | 66.8%
CC(=O)N1C(=S)NC(=O)C1Cn1c(-c2ccccc2)nc2ccccc21 (stereo not given) | 110 | 101% | 101% | 90.4% | 96.5% | 99.2 | 105% | 97.1% | 107% | 103% | 98.3% | 107% | 76.2% | 93.3 | 101% | 97.8 | 99.1% | 91.5% | 95.8% | 106%
CCOC(=O)c1c2ncccc2n2c(=O)n(-c3ccccc3C)nnc12 | 142 | 86.4% | 145% | 104% | 107% | 117 | 105% | 91.8% | 91.7% | 99% | 100% | 112% | 84% | 105 | 105% | 122 | 84% | 95.3% | 86.5% | 157%
N#CCN1C(=O)C2C3=C(CCCC3)SC2N=C1CN1CCCC1 (stereo not given) | 99.7 | 70.1% | 111% | 94.9% | 88.6% | 118 | 107% | 92.5% | 96.8% | 120% | 74.4% | 110% | 88.3% | 106 | 102% | 48.5 | 98.2% | 83.6% | 97.7% | 120%
O=C(c1ccc(Nc2nccc(NCCCCNc3ccnc4cc(Cl)ccc34)n2)cc1)N1CCCCC1 | 51.6 | -25.3% (active) | -78.6% (active) | -9.32% (active) | 46.9% | 34.2 | 1.19% (active) | -73.7% (active) | -50.8% (active) | -69% (active) | 11.2% | -11.3% (active) | -23.5% (active) | 24.7 | -31.6% (active) | 28.7 | -92.3% (active) | -23% (active) | -83.2% (active) | -52.5% (active)
